Laboratory results: PubChem BioAssay AID1986 (Sanford-Burnham Center for Chemical Genomics, 2009)
The whole screen tested about 290,000 compounds, of which about 890 (0.31%) were called active. Cut-off read from the data, not from the text of the source: active = inhibition mostly above about 52% (no sharp cut-off); inactive = mostly below about 76%. The list comes from a sample in which actives are over-represented; it also holds similar structures and randomly drawn compounds.

Test: inhibitors of HIV fusion peptide binding, primary screen, biochemical, uHTS, fluorescence dequenching (AID 1986)
Settings: cell-free peptide binding, 30 min, stronger effect = higher value
[1] = measured here: repeat confirmation average inhibition, at 18.6 µM

SMILES	inhibition (at 20 µM)	inhibition [1]
Cc1cc(Cc2ccc(N)c(C)c2)ccc1N	-1.4% (inactive)	
O=C(Oc1cccc(-n2cnnn2)c1)c1ccco1	12% (inactive)	
Cc1cc[n+](-c2[nH]c(=O)sc2/C=N/N=C(\[O-])c2ccncc2)cc1C	0% (inactive)	
CC(C)(C)OC(=O)N1CCC(c2cc(=O)n3[nH]c(-c4ccc(Cl)cc4)cc3n2)CC1	-1.3% (inactive)	
Cn1cccc1/C=C1\SC(=S)N(NC(=O)c2cccc(Cl)c2)C1=O	25.6% (inactive)	
O=C(O)Cn1c2c(c3ccccc31)CSc1ccc(Cl)cc1-2	54.6% (active)	
CCOC(=O)C1=C(C)NC(=O)NC1c1ccc(OCC(=O)OC)c(OC)c1 (stereo unspecified)	-0.4% (inactive)	
Cc1cccc(NC(=O)CN2C(=O)N/C(=C\c3ccc(-c4cccc(C(=O)O)c4)o3)C2=O)c1	40.3% (inactive)	
CCOC(=O)c1c(-c2ccccc2)csc1NC(=O)/C(C#N)=C/c1ccc(OC)c(OC)c1	24.6% (inactive)	
O/C(=C\c1nc2ccccc2[nH]1)c1cccs1	14.3% (inactive)	
COc1ccc(C(=O)c2cc3cccc(OC)c3o2)cc1	-1% (inactive)	
FC(F)(F)c1nc2cc3nc4ccccc4[nH]c3cc2n1	3.4% (inactive)	
CCOC(=O)C(=Cc1ccc(-c2ccsc2C(=O)OC)o1)C(=O)OCC	2.2% (inactive)	
CC(=O)OCCNc1cc(N2CCN(C)CC2)c2noc3c2c1C(=O)c1ccccc1-3	-2% (inactive)	
C=CCNC(=O)N[C@@H](Cc1ccccc1)C(=O)OC	-0.9% (inactive)	
O=c1/c(=C/c2ccccn2)sc2nc3ccccc3n12	-0.5% (inactive)	
O=C(N/N=C/c1cc(Br)ccc1O)c1ccncc1	3.3% (inactive)	
CC(C)=NNc1nc2sc3c(c2c(=O)[nH]1)CC(C)(C)OC3	6.1% (inactive)	
CCC1=NN2C(=N)/C(=C/c3ccc(OS(=O)(=O)c4ccc(C)cc4)c(OC)c3)C(=O)N=C2S1	46.6% (inactive)	
CCN(c1ccccc1)S(=O)(=O)c1ccc(OCC(=O)Nc2cc(C)on2)cc1	-4% (inactive)	
O=C(O)c1ccc2c(c1)C1C=CCC1C(c1ccncc1)N2 (stereo unspecified)	24.6% (inactive)	
CC1=C(C#N)C(=O)N(C2CCS(=O)(=O)C2)C(=O)/C1=C\c1ccco1 (stereo unspecified)	83.1% (active)	
N#C/C(=C/c1ccc(N2CCOCC2)o1)C(=O)Nc1ccccc1	147% (inactive)	
Cc1cc(O)c(CN(C)C)c2c1C(=O)/C(=C/c1ccco1)O2	29.7% (inactive)	

SMILES	inhibition (at 20 µM)	inhibition [1]
Cc1cc(S(=O)(=O)N2CCCC2)c(C)s1	-1.2% (inactive)	
O=C(Cc1ccc([N+](=O)[O-])cc1)Nc1ccc2c(c1)OCO2	0.9% (inactive)	
COc1ccc(-n2c(C)cc(/C=C3\SC(=S)NC3=O)c2C)cc1	32.3% (inactive)	
CCCNC(=O)Cn1c(=O)/c(=C\c2ccc(-c3ccc([N+](=O)[O-])cc3)o2)s/c1=C\C(=O)C(C)(C)C	145% (inactive)	
Cc1ccc(N=Cc2cc(Cc3ccccc3Cl)cc([N+](=O)[O-])c2O)c(O)c1	64% (active)	57.3%
COc1ccc(OC)c(C2C3CN(C(C)C)CC=C3C(C#N)=C(N)C2(C#N)C#N)c1 (stereo unspecified)	-0.5% (inactive)	
COc1cc(CNc2ccc(S(N)(=O)=O)cc2)ccc1OCC(=O)NC1CCCCC1	-1% (inactive)	
N#C/C(=C\c1ccco1)C(=O)Nc1cccc2ncccc12	1.5% (inactive)	
CC(C)OC(=O)c1c2c(n3ccccc13)C(=O)c1ccccc1C2=O	103% (active)	
O=C(O)c1ccc(Cl)c2c1C1C=CCC1C(c1ccccn1)N2 (stereo unspecified)	-3.1% (inactive)	
Cc1c(N=C2N=C(NC(=O)c3ccc(F)cc3)c3ccccc32)c(=O)n(-c2ccccc2)n1C	74.4% (active)	
O=C(O)c1cccc(-c2ccc(/C=N/n3cnnc3)o2)c1	1.6% (inactive)	
COCCn1c(=NC(=O)CCS(=O)(=O)c2ccccc2)sc2c(OC)ccc(OC)c21	1.4% (inactive)	
O=C1NN(c2ccccc2)C(=O)/C1=C/c1ccc(Sc2ccc(Cl)cc2)o1	17.5% (inactive)	
N=C1/C(=C/c2coc3ccccc3c2=O)C(=O)N=C2SC(c3ccco3)=NN12	114% (active)	
Cc1ccc(-c2nc(C=Nc3ccccc3)c(O)o2)cc1	-1.7% (inactive)	
O=[N+]([O-])c1ccc(N2N=C(c3ccccc3)CC2c2ccccc2O)cc1 (stereo unspecified)	38.9% (inactive)	
COc1ccc(/C=C(\C#N)C(=O)c2c(C)[nH]c3ccccc23)cc1OC	-1.1% (inactive)	
O=C(Nc1ccc(Cl)cc1C(=O)O)c1ccc2c(c1)C(=O)N(Cc1ccco1)C2=O	50% (active)	
CC(=O)Nc1ccc(C(=O)/C=C/c2ccco2)cc1	36% (inactive)	
COc1ccc(-n2c(O)c(/C=N/n3cnnc3)c3ccccc3c2=O)cc1	-1% (inactive)	
Cc1ccc(NC(=O)c2cc([N+](=O)[O-])ccc2NCc2cccnc2)cc1	-0.6% (inactive)	
Cn1c(=O)c2cc(S(=O)(=O)NCCC(=O)NC3CCCCCCC3)ccc2n(C)c1=O	70.9% (active)	
CCn1c(SCC(=O)NC(C)C)nnc1-c1cccs1	-1.3% (inactive)	

SMILES	inhibition (at 20 µM)	inhibition [1]
CCCCNC(=O)CNC(=S)N(Cc1ccc(C)cc1)Cc1ccco1	2.5% (inactive)	
O=[N+]([O-])c1nn(-c2ccc3c(c2)OCCO3)n(O)c1=NCc1ccc(F)cc1	-3.5% (inactive)	
CC1C(=O)N2CCCc3cc(NS(C)(=O)=O)cc1c32 (stereo unspecified)	2.3% (inactive)	
O=C(Cn1cnc2c(nnn2Cc2ccc(F)cc2)c1=O)Nc1cccc(F)c1	3.6% (inactive)	
COc1ccc2nc(C)cc(NCc3ccc(F)cc3)c2c1	65.2% (active)	53%
COc1cc(OC)c(-c2c3cc(O)c(=O)cc-3oc3cc(O)c(O)cc23)cc1OC	82.9% (active)	
Cc1ccc(C)n1C(Cc1ccccc1)C(=O)O (stereo unspecified)	67.3% (active)	
C=C1CN(CC(=O)OC)S(=O)(=O)c2ccccc21	0.8% (inactive)	
O=C1CCN(Cc2ccccc2)CCN1[C@H](CO)c1ccccc1	1.5% (inactive)	
CCc1nnc(NC(=O)C2Cc3ccccc3C(=O)O2)s1 (stereo unspecified)	-3.6% (inactive)	
O=C(CSc1n[nH]c(=O)[nH]c1=O)NC1CCCCC1	-0.2% (inactive)	
CC(C)Cn1c(N)c(C(=O)COC(=O)c2ccncc2)c(=O)n(C)c1=O	0.1% (inactive)	
CNc1ccc(Br)cc(C(=O)/C=C/c2cccc(Cl)c2Cl)c1=O	61.9% (inactive)	4.3%
O=C(c1nc2ccccn2c1CNCC1OCCc2ccccc21)N1CCOCC1 (stereo unspecified)	-0.8% (inactive)	
Cn1c(CCNC(=O)C(C)(C)C)nc2ccccc21	1.8% (inactive)	
Cc1ccc(/C=N/N=C/c2ccc(C)cc2)cc1	0.6% (inactive)	
Cc1ccc(C2C(C#N)=C(N)SC(N)=C2C#N)c(C)c1	-3.6% (inactive)	
O=C(CCCCCCCCC(=O)N/N=C/c1ccco1)N/N=C/c1ccco1	-2.2% (inactive)	
O=C(Cc1cccs1)N/N=C/C=C\c1ccco1	69.7% (active)	
CC(=O)Nc1sc(/C(C#N)=C\c2cccc(Cl)c2)nc1-c1ccc(C)cc1	61.1% (active)	75.8%
CCOc1cc(/C=C2\C(=N)N3N=C(S(=O)(=O)CC)SC3=NC2=O)ccc1OC(=O)c1ccco1	60.6% (active)	
Cc1ccc(-c2csc(NC(=O)c3ccco3)n2)cc1C	2% (inactive)	
O=C(Nc1cccc(C(=O)Nc2ccc(Cl)cn2)c1)c1ccccc1	7.8% (inactive)	
Cc1ccc(/C=C/S(=O)(=O)NCC(=O)O)cc1	4.8% (inactive)	

SMILES	inhibition (at 20 µM)	inhibition [1]
O=C(O)CCn1c(=O)n(CCC(=O)O)c(=O)n(CCC(=O)O)c1=O	0.1% (inactive)	
O=C1Nc2ccccc2Oc2cc([N+](=O)[O-])cc(Oc3ccccc3)c21	59.7% (active)	
O=C(O)c1cccc(S(=O)(=O)N2CCOCC2)c1	-1% (inactive)	
N#CC1=C(N)SC(N)=C(C#N)C1c1ccc(C(F)(F)F)cc1	18.6% (inactive)	
O=C(O)CCn1cc(/C=C\C(=O)c2ccc(Cl)cc2)c(-c2cccc(Br)c2)n1	60.3% (active)	
CCN1CCN(Cc2c(O)ccc3c2O/C(=C\c2ccc(C)cc2)C3=O)CC1	40.1% (inactive)	
N/C(Cc1cccc2ccccc12)=N\OC(=O)COc1ccccc1	2.3% (inactive)	
N#Cc1c(NC(=S)NC(=O)c2ccccc2)sc2c1CCCC2	0.9% (inactive)	
COc1ccc(C(=O)Nc2ccnn2C2CCN(C(=O)c3cnsn3)CC2)cc1	-1.2% (inactive)	
COc1ccc(CNC(=O)Cn2nc(C(F)(F)F)cc2C)cc1	-0.1% (inactive)	
CC1CCCN(Cc2c(O)ccc3c2O/C(=C\c2ccco2)C3=O)C1 (stereo unspecified)	35.5% (inactive)	
Cc1ccc(-c2nn(-c3ccccc3)cc2/C=C2\SC(=S)N(CCCCCC(=O)O)C2=O)o1	82% (active)	
CCc1cccc(NC(=O)CN(C)S(=O)(=O)c2cccs2)c1	27.6% (inactive)	
COc1ccc(N=C2NC(=O)/C(=C/c3ccco3)S2)cc1	9.7% (inactive)	
COc1cc(/C=C2\SC(c3ccc(C)cc3)=NC2=O)ccc1O	36.7% (inactive)	
CCSc1nnc(-c2sc3nnc(-c4ccccc4)c(-c4ccccc4)c3c2N)o1	98.4% (active)	
CCOc1ccc(/C=C2/SC(=S)N(C(C(=O)O)c3ccccc3)C2=O)cc1OCC (stereo unspecified)	56.2% (active)	
Cc1ccc(/C=C2\SC(N3CCCC3)=NC2=O)cc1	-0.9% (inactive)	
O=C(O)c1ccc(COc2ccccc2/C=C2\NC(=O)N(Cc3ccc(F)cc3)C2=O)cc1	37.2% (inactive)	
Cc1c(C(=O)N2CCC(C)CC2)cccc1[N+](=O)[O-]	-0.4% (inactive)	
COc1cccc(C2C3CN(C)CC=C3C(C#N)=C(N)C2(C#N)C#N)c1OC (stereo unspecified)	149% (inactive)	
O=C(O)CCCN1C(=O)/C(=C\c2ccco2)SC1=S	53% (inactive)	3.5%
O=C(Nc1nnc(C2CC2)s1)C1CC(=O)N(c2ccc3c(c2)OCCO3)C1 (stereo unspecified)	16.4% (inactive)	
CS(=O)(=O)C1=NSC2=NC(=O)/C(=C\c3ccc(-c4ccccc4)o3)C(=N)N21	34.9% (inactive)	
